KAT2A inh – inhibitors of human GCN5L2 histone acetyltransferase | actives 0.21% (n = 390,000) | GCN5L2 HAT assay, ThioGlo1 CoA-SH fluorescence | AID 504327 | Potency, µM (titrated, usually from 58.9 µM), actives largely listed as inhibitors
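Free CoA generated was detected with ThioGlo1 (50uM) fluorescence at Ex340nm/Em540nm, read immediately and after 20 min at room temperature. Enzyme, 20 nM in HEPES pH 7.5 buffer, saw compounds 15 min before adding 75uM H3(1-25) peptide and 70uM acetyl-CoA.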
VDR inhibitor – inhibitors of human vitamin D receptor | VDR-SRC2-3 peptide fluorescence polarization, 2 h | AID 504847 | actives 0.93% (n = 400,000) | P11473 | Potency, µM, actives largely listed as inhibitors
Target sequence (P11473 whole entry, looked up): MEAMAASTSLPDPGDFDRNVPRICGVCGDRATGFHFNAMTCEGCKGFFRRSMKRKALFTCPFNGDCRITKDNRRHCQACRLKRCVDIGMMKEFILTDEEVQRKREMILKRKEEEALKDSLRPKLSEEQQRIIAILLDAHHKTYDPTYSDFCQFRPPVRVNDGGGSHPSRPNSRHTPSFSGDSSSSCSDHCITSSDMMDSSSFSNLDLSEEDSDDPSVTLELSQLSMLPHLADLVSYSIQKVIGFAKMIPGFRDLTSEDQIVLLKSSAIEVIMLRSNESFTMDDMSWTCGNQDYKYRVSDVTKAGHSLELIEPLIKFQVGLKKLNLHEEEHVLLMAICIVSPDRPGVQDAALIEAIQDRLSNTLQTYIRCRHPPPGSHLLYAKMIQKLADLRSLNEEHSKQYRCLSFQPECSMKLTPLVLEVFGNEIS
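After 23 nl compound addition and a short centrifugation, plates sat for 2 hours at ambient temperature; polarization of fluorescence then indicated loss of VDR binding to peptide SRC2-3.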
Sfp PPTase inh – blocks B. subtilis Sfp PPTase activity; Q9F4F7; Biochemical Sfp PPTase activity, qHTS; Potency, µM, most hits filed as inhibitors; actives 3.5% (n = 310,000); AID 1490;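 note: the enzyme is Sfp with the accession as filed and its product quenches rhodamine fluorescence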
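Compounds were incubated with enzyme (final 15 nM) for 15 min at room temperature before substrate addition started the reaction. Fluorescence at 525 nm excitation, 598 nm emission was recorded immediately and after 30 minutes.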
rTrxR1 inhibitor – rat TrxR1 inhibition; O89049; recombinant rTrxR1, NADPH fluorescence consumption, selenite substrate; Potency, µM (highest dose often 114 µM), actives largely listed as inhibitors; actives 1% (n = 390,000); note: nearly all actives have a fitted effect of over 65% in size
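Rat TrxR1 (90 nM in the dispensed reagent) was pre-reduced with 400 uM NADPH for 5 min at room temperature, then incubated with compound for 15 min. After 400 uM selenite was added, NADPH fluorescence (Ex 340/Em 450 nm) was followed for 8 min.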
TrxR1 substrate – is turned over as a substrate by rat TrxR1; O89049; purified TrxR1 substrate turnover, NADPH consumption readout; Potency, µM (titrated, usually from 114 µM); actives 0.01% (n = 390,000); AID 588456; note: nearly all actives have a fitted effect of over 50% in size
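Rat TrxR1, dispensed at 90 nM, was prereduced with 400 uM NADPH (final) for 5 min at ~22 deg C, then incubated with compound 15 min before 400 uM selenite. A first-read NADPH fluorescence drop versus no-compound background flagged substrates.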
GLS inh – blocks human kidney-isoform glutaminase activity; O94925; GLS enzymatic activity, qHTS titration; Potency, µM (series often up to 45.5 µM), most hits filed as inhibitors; actives 0.21% (n = 410,000); AID 624170
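Enzyme dispensed in phosphate buffer (45 mM, pH 8.2, 0.02% Tween-20), compounds pinned in, then 1 mM L-glutamine solution and the glutamate oxidase–HRP–Amplex Red mix added; fluorescence read immediately and again after 30 min at room temperature.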
Numbers stand for hits; . = inactive; ? = inconclusive; / = no result given; ! = not active in a repeat; [ ] = dose if it differs, or a comment. Rows were chosen to be rich in hits. Some 3.8% of all compounds tested hit in one or more screens of this group. Calls come from the whole dose curve; as a rule, active = well fitted curve in the direction sought with a large enough effect; inconclusive = small, poorly fitted or top-dose-only effect, or another doubt; inactive = no such curve, though single readings can be large; an effect the other way counts as inactive or inconclusive.

SMILES	KAT2A inh	VDR inhibitor	Sfp PPTase inh	rTrxR1 inhibitor	TrxR1 substrate	GLS inh
CC1(C)S[C@@H]2[C@H](NC(=O)[C@H](N)c3ccc(O)cc3)C(=O)N2[C@H]1C(=O)O	.	.	.	.	.	.
Nc1nc2c([nH]c(=O)n2C2OC(CO)C(O)C2O)c(=O)[nH]1 (stereo not drawn)	.	.	?	/	/	/
Cc1cc(=O)[nH]c(N/N=C/c2ccc(Cl)c([N+](=O)[O-])c2)n1	.	.	.	.	.	.
Cc1nc2ccccn2c1-c1csc(Nc2ccc(C(=O)O)cc2)n1	.	.	.	.	.	.
Cc1ccc(CNC(=O)CCc2c(C)nc3c(-c4ccc(F)cc4)c(C)nn3c2C)cc1	.	.	/	.	.	.
C=CCN1CCN(c2nc3ccccc3nc2C#N)CC1	?	35.5µM	56.2µM!	/	/	/
CSc1ccccc1NC(=O)Cn1nc([N+](=O)[O-])cc1C	.	.	56.2µM	.	.	.
CCOC(=O)c1ccc(S(=O)(=O)Nc2cc(C(C)(C)C)no2)cc1	.	.	79µM	.	.	.
C[N+](C)(C)c1ccc(/C=N/Nc2nc(Cl)c(C#N)c(Cl)c2Cl)cc1	.	.	.	70.8µM	.	.
CC1=C(C(=O)O)N2C(=O)[C@@H](NC(=O)[C@H](N)c3ccc(O)cc3)[C@H]2SC1	/	.	/	.	.	.
O=C(Nc1ccc(Cl)c(S(=O)(=O)N2CCCC2)c1)c1nn(CCO)c(=O)c2ccccc12	.	.	/	.	.	.
Cc1ccc(-c2csc3nnc(SCC(=O)Nc4nsc(-c5ccccc5)n4)n23)cc1	/	.	.	.	.	.
CCC(=O)Nc1c(-c2cccs2)c(=O)c2ccccc2n1C	.	.	89µM	.	.	.
CCOC(=O)c1nn(-c2ccc(OCC)cc2)c(C)c1C(C)=O	.	.	.	.	.	.
CCOC(=O)c1c(NC(=O)CSc2nnc(-c3ccco3)o2)sc(C(C)=O)c1C	/	.	.	.	.	.
CC1=C(C(=O)O)N2C(=O)C(NC(=O)c3nn(C)c(C)c3Cl)C2SC1 (stereo not drawn)	.	.	11µM	.	.	.
O=C(CN1CC(=O)Oc2ccccc21)OCC(=O)c1cccc(Br)c1	.	.	70.8µM	.	.	.
Cc1ccc(S(=O)(=O)NCC(=O)OC(C(=O)c2ccccc2)c2ccccc2)cc1 (stereo not drawn)	.	.	.	.	.	.
Cc1cc([N+](=O)[O-])nn1CC(=O)Nc1cccc2nonc12	.	.	.	.	.	.
O=C1C=CC(=O)c2c(O)c(Cl)c(Cl)c(O)c21	20µM	4.5µM	11µM	/	/	/
COCCN(CCOC)S(=O)(=O)c1ccc(C(=O)Nc2ccc([N+](=O)[O-])cc2OC)cc1	.	.	44.7µM	.	.	.
C=CCSC1=C(C#N)C(c2cccc(OC)c2)CC(=O)N1 (stereo not drawn)	.	.	35.5µM	.	.	.
Cc1ccc(S(=O)(=O)O/N=C2\CCCc3ccccc32)cc1	.	.	.	.	.	.
O=[N+]([O-])c1cc(C(F)(F)F)ccc1N/N=C/c1cc2ccccc2nc1Cl	.	/	.	/	/	/
O=C(O)C(Cc1ccccc1)n1cccc1 (stereo not drawn)	.	.	.	.	.	13µM
SMILES	KAT2A inh	VDR inhibitor	Sfp PPTase inh	rTrxR1 inhibitor	TrxR1 substrate	GLS inh
COC(=O)c1ccc(-c2ccc(/C=N/NC(=O)Cc3nnc(N)s3)o2)cc1	.	.	56µM	.	.	.
C=CCN1C(=O)C(Cc2ccc(OC)cc2)S/C1=N\N=C\c1cccs1 (stereo not drawn)	.[0.501 µM]	.	.	.	.	.
O=C(Nc1ccccc1)Nc1cccc2nsnc12	.	.	63µM	.	.	.
Cc1ccc(NC(=S)N(CCCN2CCOCC2)Cc2cccs2)c(C)c1	.	.	25µM	.	.	.
Cc1ccc(C(=O)c2coc3ccc(O)cc23)cc1	.	.	.	.	.	.
CC(C)C(=O)N(c1ccc2oc(=O)sc2c1)S(=O)(=O)c1cccs1	?	44.7µM	?	.	.	?
Cc1cccc(OCC(=O)Nc2nc(-c3ccncc3)cs2)c1	.	.	/	.	.	.
CCC1CCc2c(sc(NC(=O)C3CC=CCC3C(=O)O)c2C#N)C1 (stereo not drawn)	.	?	.	.	.	.
CN(C(=S)Nc1ccc(SC(F)F)cc1)c1ccc(O)cc1	.	.	31.6µM	?	.	.
COc1ccccc1N1CCN(C(c2ccc(N(C)C)cc2)c2nnnn2CCc2ccccc2)CC1 (stereo not drawn)	.	.	.	3.16µM	.	.
O=C(CCc1ccccc1)Nc1nnc(-c2ccccn2)o1	.	.	.	.	.	.
O=C(/C=C/c1cccc([N+](=O)[O-])c1)Nc1ccc(NC(=O)c2cccs2)cc1	.	.	.	.	.	.
CCOC(=O)C1CCN(C2=NC(=O)/C(=C/c3ccc(Cl)cc3)S2)CC1	.	.	.	.	.	.
COc1ccccc1C1CC(=O)Oc2cc3c(cc21)OCO3 (stereo not drawn)	28.2µM	?	.	/	/	/
CN(C)N1C(=O)/C(=C/c2ccco2)SC1=Nc1ccccc1	/	.	/	.	.	.
NC(=O)c1sc(=S)n2c1[nH]c(=O)c1sccc12	.	.	40µM	.	.	.
COc1c(O)c(O)cc2c1oc1c3cc(C)ccc3oc(=O)c21	/	/	79µM	/	/	/
Cc1ccc(S(=O)(=O)n2c(CN3CCCC(C)C3)nc3ccccc32)cc1 (stereo not drawn)	.	.	.	.	.	.
CCOC(=O)/C(C#N)=C/c1c(Oc2cccc(C)c2)nc2c(C)cccn2c1=O	.	.	89µM	.	.	.
CCN(CC)S(=O)(=O)c1cccc(NC(=O)COC(=O)c2ccc(Br)o2)c1	.	.	.	.	.	.
O=C(N/N=C/c1ccccn1)c1ccc([N+](=O)[O-])cc1Cl	.	.	50µM	.	.	.
Nc1c(C(=O)O)sc2nc(-c3ccc(F)cc3)cc(-c3ccccc3)c12	.	.	50µM	.	.	.
O=C(Nc1cccc([N+](=O)[O-])c1)c1ccc(CSc2ccccc2)cc1	?	.	.	.	.	.
CCCCCC(=O)Nc1c(-c2cccs2)c(=O)c2ccccc2n1C	.	.	.	.	.	.

Bioassay records deposited in PubChem BioAssay by National Center for Advancing Translational Sciences (NCATS).
